# Results filed as inconclusive are left out. A call without a number means that no potency is given here. Unmarked numbers belong to inactive results. Activity calls are given as the source filed them. Calls follow the shape of the dose curve; as a rule, active = well fitted inhibition curve with a large enough effect; inconclusive = small, poorly fitted or top-dose-only effect; inactive = flat fitted curve, though single readings scatter.
# Molecular target: Calcium and integrin-binding protein 1 (Homo sapiens) (UniProt Q99828)
# Sequence (Q99828 whole entry, looked up): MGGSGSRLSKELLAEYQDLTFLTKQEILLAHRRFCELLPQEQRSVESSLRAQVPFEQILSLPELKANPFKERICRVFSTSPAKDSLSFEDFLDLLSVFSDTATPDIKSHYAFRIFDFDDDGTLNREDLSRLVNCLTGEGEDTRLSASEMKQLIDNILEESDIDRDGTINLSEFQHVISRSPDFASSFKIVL
# Test: Primary qHTS for Identification of Calcium Integrin Binding Protein 1 (CIB1) Competitor (AID 1508620);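 also: GST tagged CIB1 binding a fluorescein labelled alphaIIb integrin peptide tracer; top concentration of the series differs between compounds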
# Conditions: CIB1-GST / FITC-alphaIIb peptide fluorescence polarization; series mostly up to 57.7 µM
# In short: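 CIB1-GST (1 uM final) and compound incubated 15 min at room temperature before adding FITC-alphaIIb peptide tracer (100 nM final). Competition for binding read by fluorescence polarization (ex 480, em 540) after another 15 min at room temperature.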
Structure (SMILES),Potency,"activity change, negative = inhibition"
COc1ccc(C[C@H](N)C(=O)N[C@H]2[C@@H](O)[C@H](n3cnc4c(N(C)C)ncnc43)O[C@@H]2CO)cc1,inactive,–
C=CC1(C)CC(OC(=O)C(=C)C(O)COC(C)=O)C(C(=C)C(=O)OC)C(O)C1C(=C)CO (stereo unspecified),inactive,–
O=C(O)c1cc(O[C@@H]2O[C@H](CO[C@@H]3OC[C@@H](O)[C@H](O)[C@H]3O)[C@@H](O)[C@H](O)[C@H]2O)c2ccccc2c1O,inactive,–
C[C@@H]1O[C@@H](O[C@@H]2[C@@H](O)[C@H](O[C@@H]3[C@@H](O)[C@@H](O)[C@H](O[C@H]4[C@H](OC(=O)[C@]56CCC(C)(C)C[C@H]5C5=CCC7[C@@]8(C)C[C@H](O)[C@H](O[C@@H]9O[C@H](C(=O)O)[C@@H](O)[C@H](O)[C@H]9O)[C@@](C)(CO)C8[C@H](O)C[C@@]7(C)[C@]5(C)CC6)OC[C@H](O)[C@@H]4O)O[C@H]3C)OC[C@H]2O)[C@H](O)[C@H](O)[C@H]1O (stereo partly specified),–,3.71% [at 12.4 µM]
Cc1[nH]cnc1C1CCN(c2nc3cccc4c3n2CCC4=O)CC1,inactive,–
CC1OC(O[C@H]2[C@@H](O)C[C@@]3(C)C([C@H](O)C[C@]4(C)C3CC=C3C5CC(C)(C)CC[C@]5(C(=O)OC5OC(CO)C(O)C(O)C5OC5OCC(OC6OCC(OC7OCC(O)C(O)C7O)C(O)C6O)C(OC6OCC(O)(CO)C6O)C5O)CC[C@]34C)[C@]2(C)CO)C(O)C(O)C1O (stereo partly specified),–,-4.55% [at 12.4 µM]
